FEN1 inh: inhibitors of human flap endonuclease 1. P39748. Recombinant FEN1 flap cleavage, fluorescence, 15 min. Potency, µM (doses to about 114 µM), actives largely listed as inhibitors. 0.35% of 390,000 active. AID 588795; note: nearly all actives have a fitted effect of over 65% in size
Target sequence (P39748 whole entry, looked up): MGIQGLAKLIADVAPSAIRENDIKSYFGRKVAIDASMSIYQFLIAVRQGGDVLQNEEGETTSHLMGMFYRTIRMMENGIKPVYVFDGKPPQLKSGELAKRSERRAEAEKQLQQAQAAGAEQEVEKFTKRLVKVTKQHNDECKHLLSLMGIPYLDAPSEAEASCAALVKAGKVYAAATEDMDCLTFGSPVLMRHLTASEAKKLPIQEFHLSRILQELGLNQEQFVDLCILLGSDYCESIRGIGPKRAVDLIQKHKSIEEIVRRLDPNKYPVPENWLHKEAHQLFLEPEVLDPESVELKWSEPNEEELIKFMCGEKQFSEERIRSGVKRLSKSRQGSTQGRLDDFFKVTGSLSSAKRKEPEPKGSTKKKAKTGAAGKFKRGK
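Read-out was taken twice, immediately and after 15 min, following addition of 50 nM substrate to 10 nM FEN1 that had sat with test compound for 15 min at room temperature. Curves came from a four-parameter Hill model.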
POLB inh: inhibitors of human DNA polymerase beta | P06746 | Pol beta primer extension/strand displacement, fluorescence kinetic | Potency, µM (top dose mostly 114 µM), actives largely listed as inhibitors | 1.3% of 340,000 active | AID 485314
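Reaction started by 50 nM substrate onto compound-treated Pol beta (10 nM, 15 min preincubation, room temperature); plates read at 0 min and 10 min. Normalized concentration-effect data fitted by four-parameter Hill equation.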
POLI inh: blocks human DNA polymerase iota activity; AID 588590; Pol iota fluorescent replication assay, 10 min; Potency, µM (highest dose often 115 µM), most hits filed as inhibitors; Q9UNA4; 1% of 390,000 active
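Fluorescent replication assay read twice, at 0 min and 10 min after adding 50 nM (final) substrate. Enzyme (10 nM) and compounds were first incubated 15 min at room temperature; enzyme-free buffer wells were negative controls.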
Pol kappa inh: DNA polymerase kappa (human) inhibition. Q9UBT6. purified Pol kappa, fluorescent DNA synthesis assay, 10 min. Potency, µM (titrated, usually from 107 µM), actives largely listed as inhibitors. 0.53% of 400,000 active. AID 588579
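Fluorescent qHTS in 1536-well format: enzyme (10 nM) and compound sat 15 min at room temperature before 50 nM substrate (final) was added. Signal taken at 0 and 10 min; no-enzyme buffer wells were negative controls.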
Pol eta inh: inhibitors of human DNA polymerase eta | Potency, µM (titrated, usually from 114 µM), actives largely listed as inhibitors | 1.2% of 390,000 active | recombinant Pol eta, fluorescent DNA replication assay | AID 588591
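Pol eta at 10 nM preincubated with compounds 15 min at room temperature; reaction started with fluorescent substrate (50 nM final) and read kinetically at 0 and 10 min.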
WRN inhibitor: blocks human WRN helicase; Q14191; WRN helicase unwinding, fluorescent forked duplex, kinetic; Potency, µM (titrated, usually from 114 µM), usual class: inhibitors; 0.46% of 360,000 active; note: nearly all actives have a fitted effect of over 55% in size
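WRN at 20 nM final was preincubated with compound for 15 min at room temperature; reaction started with 100 nM forked duplex oligonucleotide carrying fluorophore and quencher plus 2 mM ATP (final). Unwinding followed kinetically by red fluorescence (ex 525/em 598 nm).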
Numbers stand for hits; n = inactive; u = inconclusive; x = no result given; ! = not active in a repeat; [ ] = dose if it differs, or a comment. Compounds with a hit are over-represented: about 2.4% of the library has one in this group of screens. Calls come from the whole dose curve; as a rule, active = well fitted curve in the direction sought with a large enough effect; inconclusive = small, poorly fitted or top-dose-only effect, or another doubt; inactive = no such curve, though single readings can be large; an effect the other way counts as inactive or inconclusive.

SMILES	FEN1 inh	POLB inh	POLI inh	Pol kappa inh	Pol eta inh	WRN inhibitor
CCN(CC)CCCNc1nc(-c2ccccc2)nc2ccccc12	n	u	n	n	n	n
CC1(C)CC(=O)c2c(oc3c(Cl)cc(NS(=O)(=O)c4ccc(Cl)cc4)cc23)C1	n	n	n	n	n	x
O=C1CC(c2ccccc2)=NN1c1ccccc1	n	x	n	n	n	n
CCCN1CCCc2cc(CN)ccc21	n	n	3.2µM	n	89µM	n
CN(C)Cc1c(O)ccc2c(=O)c(-c3ccc(Cl)cc3)coc12	n	n	n	n	n	n
COc1cc(NC(=O)CSc2ncc(S(=O)(=O)c3ccc(Br)cc3)c(=O)[nH]2)cc(OC)c1	n	50.1µM	u	n	u	x
Cc1ccc(/C=c2\sc3nc(-c4ccccc4Br)nn3c2=O)o1	u	14µM	u	20µM	10µM	u
C=CC[n+]1cccc2cccc(O)c21	n	x	12.6µM	n	x	x
CCOC(=O)Cc1cc(=O)c2c(=O)n(-c3ccccc3)[nH]c2[nH]1	n	n	22.4µM	22.4µM	n	n
O=C(O)Cn1cnc2scc(-c3ccccc3)c2c1=O	n	n	n	n	n	n
Cc1ccc(/C=c2\sc3nc(-c4ccco4)nn3c2=O)o1	u	28µM	u	28µM	3.5µM	56µM
CC(=O)Nc1ccc(S(=O)(=O)N(C)CC(=O)OCC(=O)N2CCCCCC2)cc1	n	n	n	n	n	n
Cc1cccc(NC2SC(=O)N(c3ccccc3)C2=O)c1 (stereo unspecified)	n	n	n	n	n	n
CCCCNC(=O)COC(=O)c1c2c(nc3ccccc13)/C(=C/c1cccs1)CC2	n	25µM	n	n	u	n
Cc1cccc(N2CCN(c3ccc(C(=O)O)cc3NC(=O)c3cccc(Cl)c3)CC2C)c1 (stereo unspecified)	n	31.6µM	n	n	n	x
CC1=NN(c2ccccc2)C(=O)/C1=C\C=C\c1ccccc1	u	u	u	n	79µM	n[11.6 µM]
CCN(c1ccccc1)C1SC(=O)N(c2ccccc2)C1=O (stereo unspecified)	n	x	n	n	x	x
CCC(CO)Oc1cc(NCc2ccccc2)c2ncn(C(C)C)c2c1 (stereo unspecified)	n	x	18µM	n	n	n[11.6 µM]
O=C1C2C(c3ccccc3)CC=CC2C(c2cccc([N+](=O)[O-])c2)N1Cc1ccccc1 (stereo unspecified)	n	x	n	n	x	x
CC(C)N=c1scc(-c2cccs2)n1/N=C/c1ccc(O)c(O)c1O	n	2.24µM	u	u	u	u
Cc1ccc(OCC(=O)Nc2ccccc2C(=O)OCc2cc(=O)n3c(C)csc3n2)cc1	n	n	n	n	n	x
Cc1cc(N)c2ccccc2[n+]1CCCCCCCCCCCCCC[n+]1c(C)cc(N)c2ccccc21	x	10µM	n	x	u	x
Cc1ccc(-n2nc3ccc(NC(=O)c4ccco4)cc3n2)cc1	n	25µM	u	n	u	n
c1ccc2c(-c3ccncc3)c[nH]c2c1	n	n	n	n	n	n
C=Cc1ccc(CN2C(=O)N(c3ccc(C)c(C)c3)S(=O)(=O)c3ccccc32)cc1	n	n	n	n	n	x
SMILES	FEN1 inh	POLB inh	POLI inh	Pol kappa inh	Pol eta inh	WRN inhibitor
Cc1ccn2c(=O)nc(SCC(=O)NCc3ccco3)nc2c1	n	x	u	n	u	u
O=C(O)c1ccccc1-c1ccccc1C(=O)Nc1ccc2c(c1)oc(=O)c1ccccc12	x	x	x	x	n	n
O=C(O)/C(=C\c1ccccc1Cl)c1ccc(S(=O)(=O)N2CCCCC2)s1	n	u	u	n	50.1µM	n
COc1ccc(OCC(=O)NCC(c2ccc(OC)cc2)N2CCCCC2)cc1 (stereo unspecified)	n	89.1µM!	n	n	n	n
CC(=O)N1N=C(c2ccc(C)cc2)OC1c1ccc(Br)cc1 (stereo unspecified)	n	n	n	n	n	n
Cc1ccccc1CSCC(=O)NNC(=S)NCC1CCCO1 (stereo unspecified)	n	u	89.1µM	n	n	n
CCCSc1oc(-c2ccco2)nc1S(=O)(=O)c1ccc(Cl)cc1	n	n	u	n	n	x
CC12CCC=CC1C(c1ccc(F)c(/C=C/c3ccccc3)c1)N(Cc1ccccc1)C2=O (stereo unspecified)	n	x	n	n	x	x
O=C(O)c1c2c(nc3ccccc13)CCCCC2	n	n	n	n	n	n
CN=c1scc(-c2ccccc2F)n1/N=C/c1ccc(O)c(O)c1O	u	1.41µM	u	u	u	56.2µM
O=C(CCN1C(=O)/C(=C/C=C/c2ccccc2)SC1=S)Nc1ccccn1	n	n	n	n	n	n
CCc1ccc2c(c1)c(=O)c(C(=O)c1ccccc1)cn2CC(=O)Nc1ccc(C)c(Cl)c1	n	2.8µM	n	n	u	x
CCc1ccc(C2c3c(oc4ccc(F)cc4c3=O)C(=O)N2c2nc(C)c(C(=O)OC)s2)cc1 (stereo unspecified)	n	n	n	n	n	x
C=CCN1C=C2C(=O)C(C)(OC(=O)C3CCCC3)C(=O)C=C2C=C1c1ccsc1 (stereo unspecified)	n	n	u	n	n	n
Cc1ccc2cccc(NC(=O)c3cccc4c(Br)cccc34)c2n1	n	n	n	n	n	x
CC(=O)Nc1ccc(Nc2ccc3cc(S(=O)(=O)N4CCCCC4)ccc3n2)cc1	n	n	n	n	n	x
O=c1cc(/C=C/c2c(F)cccc2Cl)[nH]c2ccccc12	n	n	n	n	11.2µM	n
O=C(Nc1ccc(NC(=O)c2ccc(Cl)cc2Cl)cc1)c1ccc2c(c1)OCO2	n	n	n	n	n	n
CCCc1ccc(OCc2nc(-c3ccc(NC(=O)c4ccco4)cc3)no2)cc1	n	35µM	u	n	n	n
O=C(/C=C/c1ccc(/C=C/C(=O)Nc2ccc(C3=NCCN3)cc2)cc1)Nc1ccc(C2=NCCN2)cc1	x	x	x	19µM	x	x
CC(C)(C)c1c(Cl)c(O)c(-c2ccccc2)c(=O)n1-c1ccccc1	n	n	1.12µM	n	n	50.1µM
COc1ccc(OC)c(NC(=O)c2cn3c4c(ccc(Cl)c4c2=O)OC(C)C3)c1 (stereo unspecified)	n	n	n	n	n	x
Nc1c(-c2nc(-c3ccccc3)no2)nnn1CC(=O)Nc1cccc(F)c1	n	14.1µM	n	n	n	x
COc1ccccc1N(/N=C1\Sc2ccccc2C1=O)C(C)=O	n	n	u	n	89µM	n[11.6 µM]
Cc1ccc(-c2ccc(/C=N\NC(=O)c3cc4c(ccc5ccccc54)o3)o2)cc1[N+](=O)[O-]	n	u	n	n	u	n
CCOc1ccc2c(c1)C(NC(C)=O)C(=O)N2CCN1CCOCC1 (stereo unspecified)	39.8µM	n	u	n	u	n
CCOC(=O)c1sc(NC(=O)c2ccc(=O)[nH]c2)nc1C	n	n	n	n	u	n
CC(=O)Nc1ccccc1-c1nc2ccccc2n(CC(=O)Nc2cccc(C(F)(F)F)c2)c1=O	n	n	n	n	n	x
COC(=O)c1ccccc1NC(=O)COC(=O)/C=C/c1ccco1	n	u	n	n	n	n
C=CCNC(=O)CN1CCC(O)(c2ccc(F)cc2)CC1	n	n	100µM	n	n	n
